# Bioassay records deposited in PubChem by several laboratories.
# In the library only some 1.1% were active in any assay of this set; here they are far more common.
# Candida biofilm = clotrimazole potentiators killing Candida biofilms, primary screen, with clotrimazole, Alamar Blue. C. albicans biofilm + clotrimazole. 0.14% of 85,000 active. inhibition, % at 6 µM;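 active = inhibition above 20%; inactive = inhibition below 20%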;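 note: preformed 24 hr biofilms exposed to compound for 48 hr; 0% = biofilm without compound and 100% = blank killed by clotrimazole plus chlorhexidine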
# PLK1 kinase inh = human PLK1 kinase inhibitors, primary screen, biochemical, TR-FRET; recombinant PLK1 kinase, TR-FRET peptide phosphorylation; Serine/threonine-protein kinase PLK1 (Homo sapiens), P53350; 0.53% of 97,000 active; AID 619, 2007; inhibition, % at 10 µM;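 active = inhibition of 50% or more in the single-concentration screen; inactive = inhibition below 50%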;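 note: 0% = DMSO max control and 100% = H-89 dihydrochloride min control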
# Target sequence (P53350 whole entry, looked up): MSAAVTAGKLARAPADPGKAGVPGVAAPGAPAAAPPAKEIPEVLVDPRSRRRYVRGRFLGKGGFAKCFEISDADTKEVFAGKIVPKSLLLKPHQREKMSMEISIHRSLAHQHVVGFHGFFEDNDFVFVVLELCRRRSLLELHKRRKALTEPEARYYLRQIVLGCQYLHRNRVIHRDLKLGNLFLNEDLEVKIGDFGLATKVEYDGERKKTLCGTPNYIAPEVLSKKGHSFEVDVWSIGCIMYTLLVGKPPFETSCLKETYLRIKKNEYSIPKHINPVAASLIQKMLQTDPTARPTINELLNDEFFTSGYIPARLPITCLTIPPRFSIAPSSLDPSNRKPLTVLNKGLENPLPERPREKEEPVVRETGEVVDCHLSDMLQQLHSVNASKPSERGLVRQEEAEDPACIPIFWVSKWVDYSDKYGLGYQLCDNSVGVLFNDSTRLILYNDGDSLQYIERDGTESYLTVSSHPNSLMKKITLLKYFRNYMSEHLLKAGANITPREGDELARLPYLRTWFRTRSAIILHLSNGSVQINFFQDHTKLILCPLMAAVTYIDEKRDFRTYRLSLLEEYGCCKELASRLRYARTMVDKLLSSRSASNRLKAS
# Mac1 fbg inh = inhibitors of CD11b/CD18 adhesion to fibrinogen, primary screen, K562 cells, luminescence | 0.54% of 93,000 active | inhibition, % at 10 µM | ATPlite luminescence; Mn2+ added to activate the integrin;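 active = primary inhibition of 50% or more at 10 µM, then 40% or more on retest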
# Mac1 fbg enh = enhancers of CD11b/CD18 adhesion to fibrinogen, primary screen, K562 cells, luminescence. activation, % at 10 µM. 0.07% of 93,000 active. ATPlite luminescence. Integrin beta-2 (Homo sapiens) + Integrin alpha-M (Homo sapiens), P05107+P11215;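 active = 10 µM primary screen giving 50% or more activity, confirmed by 40% or more on retest at that dose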
# PLK1 PBD inh = Plk1 polo box domain binding inhibitors, primary screen, biochemical, fluorescence polarization | Serine/threonine-protein kinase PLK1 (Homo sapiens), P53350 | Plk1 PBD phosphopeptide binding | inhibition, %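 (tested at about 20 µM)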 | 0.13% of 97,000 active; in the data active = inhibition above about 34%, passing the limit was not always enough
# * marks the source's active call; other numbers are inactive results; nt = not tested or not shown.
SMILES,Candida biofilm,PLK1 kinase inh,Mac1 fbg inh,Mac1 fbg enh,PLK1 PBD inh
O=C(O)c1cnc(-c2ccccc2)nc1Sc1cccc(Cl)c1,nt,-13,62*,-6,2
Cc1oc(-c2ccc(Cl)cc2)nc1CS(=O)CC(=O)NCCCN(C)C1CCCCC1 (stereo not given),5,4,1,-1,4
COc1ccc(/C=N/NC(=O)c2ccc3ccccc3c2)cc1OS(=O)(=O)c1ccc(NC(C)=O)cc1,nt,0,nt,nt,-50
CCc1cc2cc(C(=O)Nc3ccc(C)cc3)sc2s1,-2,-23,nt,nt,10
COCCn1c(CN2CCN(C)CC2)nc2c1c(=O)n(C)c(=O)n2C,15,66*,-7,2,-23
COc1ccc(C(=O)NNC(=S)NC(=O)c2cc(-c3ccccc3)nc3ccccc23)cc1,nt,-9,nt,nt,5
CCN(c1ccccc1)S(=O)(=O)c1ccc(Cl)c(NC(=O)CSc2n[nH]c(N)n2)c1,nt,nt,-5,2,nt
CSc1nc2ccc(NS(=O)(=O)c3ccc(Cl)s3)cc2s1,5,-9,82*,-12,-17
CCn1cc(C(=O)N2CCOCC2)c(=O)c2cc(S(=O)(=O)N(C)C)ccc21,-7,69*,-10,-5,24
CC(C)(C)NC(=O)COC(=O)CNC(=O)c1cc(Cl)cc([N+](=O)[O-])c1,nt,nt,-6,-2,nt
O=C(c1cc2nc3c(c(C(F)(F)F)n2n1)CCc1ccccc1-3)N1CCN2CCCC2C1 (stereo not given),4,nt,nt,nt,nt
CCOC(=O)C1CCN(C(=O)CN(c2ccc(OC)cc2)S(=O)(=O)c2c(C)noc2C)CC1,0,-23,-1,-1,14
Cc1cccc(OCCCCc2c(C)n[nH]c2C)c1C,4,4,90*,-8,-26
Cc1noc(C)c1CSCC(=O)N1CCN(c2ccc(F)cc2)CC1,-2,-13,22,0,11
CC1CCN(c2nc3ccc(C(=O)N4CCN(Cc5ccc6c(c5)OCO6)CC4)cc3s2)CC1,8,-5,56*,-4,-11
Cc1sc2ncnc(NCC3COc4ccccc4O3)c2c1C (stereo not given),nt,nt,100*,-9,nt
CCOc1ccc(S(=O)(=O)N(C)c2ccc(OCC(=O)Nc3nc(-c4cc(OC)ccc4OC)cs3)cc2)cc1,nt,nt,-5,31,nt
CCc1nnc(NC(=O)[C@@H](NC(=O)c2cccc(S(=O)(=O)N3CCOCC3)c2)C(C)C)s1,4,-12,-5,-2,-4
CC(C)(Oc1ccc(Cl)cc1)C(=O)N/N=C/c1cn[nH]c1-c1ccccc1,nt,-5,-2,-1,4
O=C(Nc1ccc(-n2nncc2-c2ccco2)cc1)c1cccc(F)c1,5,-11,-32,1,9
Cc1ccc(S(=O)(=O)NCc2ccncc2)cc1,7,-3,69*,-5,-22
c1ccc(OCCOCCN2CCOCC2)cc1,63*,-4,7,2,2
Cc1noc(C)c1CSc1nc2ccccc2nc1NS(=O)(=O)c1ccc(Cl)cc1,2,-23,98*,-8,3
O=C(N/N=C/c1ccc(OCC(=O)N2CCCCC2)cc1)c1ccccc1O,nt,nt,-22,-1,nt
COC(=O)c1ccc(NC(=O)Cn2nc(-c3ccncc3)nc2SCC(=O)Nc2nccs2)cc1,nt,-7,nt,nt,-16
SMILES,Candida biofilm,PLK1 kinase inh,Mac1 fbg inh,Mac1 fbg enh,PLK1 PBD inh
O=C(COC(=O)c1c2c(nc3ccccc13)CCCCC2)c1ccc(Cl)s1,nt,nt,1,2,nt
COC(=O)c1ccc(Oc2nc(C(N)=O)cc(-c3ccccc3)n2)cc1,-3,-11,4,-6,-4
Cc1cc2nnc(SCC(=O)Nc3cccc(S(=O)(=O)N4CCOCC4)c3)n2c2ccccc12,nt,nt,-6,0,nt
O=C(NCc1ccc(F)cc1)C(=O)NCC1OCCN1C(=O)c1cccs1 (stereo not given),nt,nt,-11,-5,nt
CCn1nccc1C(=O)Nc1ccc(Cl)cn1,3,-9,-21,1,-12
CCCCNC(=O)c1sc(=S)n2c1[nH]c(=O)c1ccccc12,-8,-11,97*,-10,-13
CCc1cccc(OCCCN2C(=O)NC(C)(C)C2=O)c1,82*,-2,-21,-2,-15
COc1ccc(C(C)=O)cc1COc1ccc(-n2cnnn2)cc1,-1,-2,6,3,8
CCOc1cc(C(=S)N2CCOCC2)ccc1OS(=O)(=O)c1ccc(NC(C)=O)cc1,nt,-18,88*,-10,-22
CCn1c(CNc2nc3ccccc3n2C(C)C)nc2ccccc21,1,-3,-35,0,6
c1ccc(N2CCN(c3c4c(nc5ncnn35)CCC4)CC2)cc1,6,0,-12,-2,4
COc1ccccc1NC(=O)N1CCN(c2ccccn2)CC1,5,62*,-7,10,6
CC(/C=C1\SC(=S)N(CCCC(=O)Nc2ccc(C(=O)O)c(O)c2)C1=O)=C\c1ccccc1,nt,nt,3,86*,nt
O=C(Nc1cccc(Cl)c1)c1cnn2cccnc12,3,60*,-2,-7,18
Cc1sc2ncnc(NCC3CCCO3)c2c1C (stereo not given),7,10,nt,nt,-15
CCOC(=O)CN1C(=O)C2Cc3ccccc3CN2C1=S (stereo not given),nt,-5,-2,-1,16
COc1ccc(OCCCC(=O)NCC(C)C)cc1,64*,-2,9,-1,1
CCCCCc1ccc(CC(=O)Nn2c(C)nc3ccccc3c2=O)cc1,0,-10,88*,-3,2
Cc1[nH]nc2c1C1(CCOCC1)C(C#N)=C(N)O2,-3,29,7,2,-12
CCCn1nc([N+](=O)[O-])c(C(C#N)c2nc3ccccc3s2)c(Cl)c1=O (stereo not given),nt,-1,95*,-8,-36
Cc1oc(-c2ccc(Cl)cc2)nc1CN1CCCC(C(=O)N2CCc3ccccc32)C1 (stereo not given),2,nt,nt,nt,nt
CSc1nc2ccccc2n1Cc1c(Cl)cccc1Cl,-3,-39,16,-1,2
CCOc1ccc(NC(=O)N(CCN2CCOCC2)Cc2ccc3c(c2)CCCN3CC)cc1,3,-2,nt,nt,-16
CCCOc1ccccc1NC(=O)c1c(-c2ccccc2)noc1C,30*,-11,-18,2,0
Cc1cccc(-c2nc(CS(=O)CC(=O)N3CCc4ccccc4C3)c(C)o2)c1 (stereo not given),-1,-23,-2,2,0
